Experimental data from PubChem BioAssay AID623911 (Vanderbilt High Throughput Screening Facility, 2012).
The whole screen tested about 2,100 compounds, of which about 770 (37%) were called active.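 How the source made its calls: active means by-eye trace score of 1 for enhancers or -1 for inhibitors, so actives lie on both sides (some results past the limit were not filed as active); inactive means score 0, or 3 fluorescent, or 4 baseline rise.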 Some of the results follow.

Target: G protein-activated inward rectifier potassium channel 2 (Homo sapiens) + G protein-activated inward rectifier potassium channel 1 (Homo sapiens) (UniProt P48051+P48549)
Sequence (P48051 whole entry, looked up): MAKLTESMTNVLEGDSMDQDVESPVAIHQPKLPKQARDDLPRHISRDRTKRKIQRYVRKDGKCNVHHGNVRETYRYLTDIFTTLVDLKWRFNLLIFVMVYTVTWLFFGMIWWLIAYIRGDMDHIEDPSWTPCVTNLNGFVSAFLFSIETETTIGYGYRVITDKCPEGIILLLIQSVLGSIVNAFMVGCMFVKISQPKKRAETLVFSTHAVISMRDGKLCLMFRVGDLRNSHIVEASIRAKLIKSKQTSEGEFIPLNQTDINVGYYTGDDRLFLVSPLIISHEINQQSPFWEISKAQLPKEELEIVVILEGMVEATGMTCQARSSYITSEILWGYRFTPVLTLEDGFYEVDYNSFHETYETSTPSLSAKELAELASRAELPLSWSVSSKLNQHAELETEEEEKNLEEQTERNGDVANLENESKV
Sequence (P48549 whole entry, looked up): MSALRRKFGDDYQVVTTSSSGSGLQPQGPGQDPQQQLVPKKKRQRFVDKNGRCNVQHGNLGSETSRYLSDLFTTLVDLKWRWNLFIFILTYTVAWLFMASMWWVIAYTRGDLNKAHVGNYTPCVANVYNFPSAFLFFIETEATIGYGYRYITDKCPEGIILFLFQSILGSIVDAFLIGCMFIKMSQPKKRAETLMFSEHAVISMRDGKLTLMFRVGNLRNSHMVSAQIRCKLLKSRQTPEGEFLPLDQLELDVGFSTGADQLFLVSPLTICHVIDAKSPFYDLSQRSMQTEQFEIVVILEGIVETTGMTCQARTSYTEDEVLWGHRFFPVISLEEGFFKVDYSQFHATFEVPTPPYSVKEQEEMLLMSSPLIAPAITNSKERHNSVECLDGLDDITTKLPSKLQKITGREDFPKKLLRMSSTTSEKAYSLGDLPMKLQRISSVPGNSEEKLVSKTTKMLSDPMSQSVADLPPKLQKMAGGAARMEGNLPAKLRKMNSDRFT
Test: GIRK1/2 thallium flux modulators, retest, confirmation, cell-based, HEK293 rmGlu8/hGIRK1/2, FluoZin-2 (AID 623911)
Settings: HEK293 rmGlu8/hGIRK1/2, thallium flux FluoZin-2; actives lie on both sides; glutamate co-added at its EC20 level

Row | SMILES | manual score
1 | COC(=O)c1ccccc1NC(=S)NC(NC(=O)c1ccccc1[N+](=O)[O-])C(Cl)(Cl)Cl (stereo not given) | 0 (inactive)
2 | Cc1ccc(S(=O)(=O)N/N=C/c2ccc(OC3CSC3)cc2)cc1 | 0 (inactive)
3 | O=C(NN=C1c2ccccc2-c2ccccc21)c1ccccc1Br | 0 (inactive)
4 | O=C(NCc1cccs1)c1cccnc1C(=O)O | 0 (inactive)
5 | COc1cc(NC(=O)Cn2nnc(-c3ccccc3N)n2)cc(OC)c1 | 1 (active)
6 | Cc1cc(C(=O)OCC(=O)Nc2ccc(F)cc2)c(C)o1 | 0 (inactive)
7 | CCc1cc(C(N)=O)c(NC(=O)c2ccc(OC)cc2)s1 | 0 (inactive)
8 | CCN(CC)CCN1C(=O)c2oc3ccccc3c(=O)c2C1c1ccccc1 (stereo not given) | 0 (inactive)
9 | C/C(=N\NC(=S)NC(C)C)c1ccc(Cl)s1 | 1 (active)
10 | CC1CCCN(C(C(=O)Nc2ccc3c(c2)OCO3)c2ccccc2)C1 (stereo not given) | -1 (active)
11 | O=[n+]1cc(-c2ccccc2)n([O-])c2c1CCC2 | 0 (inactive)
12 | Cc1ccc2cccc(S(=O)(=O)N3CCN(c4ccccc4F)CC3)c2n1 | -1 (active)
13 | CCOC(=O)C1=C(O)C(=O)N(c2ccc(S(N)(=O)=O)cc2)C1c1ccccc1 (stereo not given) | 0 (inactive)
14 | CCCN1CCC(NC(=O)Nc2ccc(F)cc2F)CC1 | 0 (inactive)
15 | COc1cccc(NC(=O)NC2(C(F)(F)F)Oc3ccccc3O2)c1 | 0 (inactive)
16 | Cc1ccnc(NC(=S)NC(=O)/C=C/c2ccco2)c1 | 0 (inactive)
17 | O=C(Nc1nnc(-c2cccs2)o1)c1cccc(C(F)(F)F)c1 | 1 (active)
18 | CC(C)NC(=O)/C(=C/c1ccco1)c1ccccc1 | 0 (inactive)
19 | C/C(=N\NC(=S)NCCc1ccccc1)c1ccc(C)cc1 | 0 (inactive)
20 | CC(=O)Nc1nnc(C)s1 | 0 (inactive)
21 | CCCCCCN1C2=NCCN2c2ccccc21 | -1 (active)
22 | CC(Nc1nc(N2CCCCC2)nc2ccccc12)c1ccccc1 (stereo not given) | -1 (active)
23 | COc1cc(/C=C(/C#N)c2ccc(F)cc2)ccc1OCc1ccc(C(=O)O)o1 | 0 (inactive)
24 | CCOC(=O)CSc1nc2ccc(Nc3nc(N4CCOCC4)nc(N4CCOCC4)n3)cc2s1 | 0 (inactive)
25 | CCNC(=S)N/N=C1\CCCCc2ccccc21 | 4 (inactive)
26 | CCCCn1c(SCC(=O)Nc2ccc(OC)cc2)nc2ccc(N3CCOCC3)cc2c1=O | 0 (inactive)
27 | CC1=NCCN1S(=O)(=O)c1cc(Cl)ccc1Cl | 0 (inactive)

Row | SMILES | manual score
28 | Cc1ccc(S(=O)(=O)c2c(C)cc(C)nc2Cl)c(C)c1 | 0 (inactive)
29 | CCN(CC)c1ccc2c(c1)OC(N)=C(C#N)C2c1cccnc1 (stereo not given) | 3 (inactive)
30 | CCSc1nnc(NC(=O)c2nn(C(C)C)c(=O)c3ccccc23)s1 | 0 (inactive)
31 | CCCCN1C(=O)c2ccccc2C1C(=O)NC1CCCC1 (stereo not given) | 0 (inactive)
32 | COc1cc2cnncc2cc1OC | 0 (inactive)
33 | CCC(/C=N/NC(=O)C1COc2ccccc2O1)CC (stereo not given) | 1 (active)
34 | COC(=O)c1ccc(Cl)c(NC(=O)CN2CCN(C)CC2)c1 | 0 (inactive)
35 | COCCNC(=O)CCCCCn1c(=S)[nH]c2ccccc2c1=O | 0 (inactive)
36 | COc1cccc2c1OC[C@@H](CO)[C@H]2N(C)C(=O)Nc1ccccc1 | 0 (inactive)
37 | CCc1ccccc1N(C)C(=O)CCc1nc(-c2ccc(C)cc2)no1 | -1 (active)
38 | CCCC(=O)Nc1ccc(NC(=O)C2CC2)cn1 | 0 (inactive)
39 | CCN(c1ccc2c(c1)OCO2)S(=O)(=O)c1cc(Br)cc2c1N(C(=O)C1CC1)CC2 | -1 (active)
40 | COc1ccc(C(=O)NC(=S)N2CCCCC2)cc1 | 2 (inactive)
41 | CC(C)c1ccc(-c2noc(C3CCCN(S(C)(=O)=O)C3)n2)cc1 (stereo not given) | 0 (inactive)
42 | O=C(OCCN1C(=O)c2cccc3c(N4CCOCC4)ccc(c23)C1=O)c1cccc(Cl)c1 | 3 (inactive)
43 | Cc1oc(-c2ccccc2F)nc1CS(=O)(=O)CC(=O)NCCN(C)C1CCCCC1 | -1 (active)
44 | O=C(/C=C/c1ccccc1)NC(NC(=S)Nc1cc(Cl)ccc1Cl)C(Cl)(Cl)Cl (stereo not given) | 1 (active)
45 | COc1ccc2nc(N3C(=O)/C(=C/c4ccccc4)NC3=S)sc2c1 | 1 (active)
46 | SC(COCc1ccccc1)CN1CCN(Cc2ccc3c(c2)OCO3)CC1 (stereo not given) | -0.5 (inactive)
47 | CCOC(=O)CSc1cc(CSc2ccccc2)nc(-c2ccccc2)n1 | 0 (inactive)
48 | Cc1cccc(OCc2nnc(SCC(=O)N3CCc4ccccc43)n2C)c1 | 0 (inactive)
49 | COC(=O)c1ccccc1NC(=S)NC(NC(=O)c1ccco1)C(Cl)(Cl)Cl (stereo not given) | 0 (inactive)
50 | S=C1NC(c2ccccc2)=NCN1c1ccc(Cl)cc1 | 0.5 (inactive)
51 | Cc1cc(C)c2oc(-c3ccc(C)c(NC(=S)NC(=O)c4cccs4)c3)nc2c1 | 0 (inactive)
52 | COc1ccc(N/C(C)=C2/C(=O)C(=O)N(CCO)C2c2ccc(Br)cc2)cc1 (stereo not given) | 0 (inactive)
53 | COc1ccccc1N(C)S(=O)(=O)c1ccc(C(=O)N(CC(N)=O)C(C)C)cc1 | 0 (inactive)
54 | CN1CCN(S(=O)(=O)c2cccc(S(=O)(=O)c3cccc(S(=O)(=O)N4CCN(C)CC4)c3)c2)CC1 | 0 (inactive)

Row | SMILES | manual score
55 | CC1CCN(c2ccccc2NC(=S)NC(=O)c2cccs2)CC1 | 0 (inactive)
56 | COc1ccc(/C=N/n2c(SC)nnc2-c2ccccc2)c(OC)c1OC | -1 (active)
57 | Brc1ccccc1-c1nnc2sc(-c3ccc4c(c3)OCCO4)nn12 | -1 (active)
58 | CC(=O)/C(=N\Nc1ccc(Cl)cc1Cl)Sc1cccc2cccnc12 | 0 (inactive)
59 | Cc1ccc(/C=C/C(=O)c2ccccc(=O)c2O)cc1C | 1 (active)
60 | Cc1cccc(NC(=S)NC(=O)c2ccco2)n1 | 1 (active)
61 | O=C1OC2(CCCCC2)OC(=O)C1=CNc1nc2ccccc2s1 | 1 (active)
62 | CCOc1ccc2nc(/N=C/c3c(C)[nH]n(-c4ccccc4)c3=O)sc2c1 | 1 (active)
63 | CCCN(CCC)CCCOC(=O)c1ccc(Cl)cc1Cl | -1 (active)
64 | O=C(NCCSCc1ccco1)Nc1cccc(Cl)c1 | 1 (active)
65 | O=C(O)C1C2C=CC(C2)C1C(=O)NCCc1cccc(Cl)c1 (stereo not given) | 0.5 (inactive)
66 | CC(C)(C)NC(=O)C(c1ccncc1)N(C(=O)c1csnn1)c1ccccc1 (stereo not given) | 0 (inactive)
67 | COC(=O)[C@H]1CCCN1C(=O)Nc1cccc(Oc2c(F)c(F)c(F)c(F)c2F)c1 | 0 (inactive)
68 | CC(C)Cn1c2c(c(O)c(C(=O)Nc3ncccc3O)c1=O)CCCC2 | 0 (inactive)
69 | C/C(=N\O)C(C)NC(=O)c1ccccc1 (stereo not given) | -0.5 (inactive)
70 | O=C(CCSCc1cccc(Cl)c1)NCCc1ccc(Cl)cc1 | 1 (active)
71 | COc1ccccc1C(=O)NNC(=S)NC(=O)c1sc2ccccc2c1Cl | 0.5 (inactive)
72 | COc1cc(C)nc(N(Cc2ccccc2)S(=O)(=O)c2ccccc2)n1 | -1 (active)
73 | c1ccc2c(Nc3nnc(-c4ccncc4)s3)cccc2c1 | 0 (inactive)
74 | O=C1CN(C(=O)CSc2nc3ccccc3c(=O)n2Cc2ccc(F)cc2)c2ccccc2N1 | 0.5 (inactive)
75 | COc1ccc2c(c1)Sc1ccccc1N2CCN(C)C | -1 (active)
76 | O=C(N1CCCCC1)N1CCN(C(=O)N(c2ccccc2)c2ccccc2)CC1 | 0 (inactive)
77 | CCN(CC)CCN(CC)Cc1ccccc1Br | -1 (active)
78 | Cc1ccccc1C(=O)NNC(=S)NC(=O)c1ccccc1 | 1 (active)
79 | O=C(/C=C/c1ccc(Cl)cc1)NC(=S)NN1CCCCC1c1cccnc1 (stereo not given) | 0 (inactive)
80 | COc1ccc(NC(=O)Nc2ccccc2C(=O)N2CCCC2)cc1 | 1 (active)
81 | CC1(C)CC(=O)C2=C(C1)N(c1ccccc1)C(N)=C(C#N)C2c1ccsc1 (stereo not given) | -1 (active)

Row | SMILES | manual score
82 | CC1CCCCN1Cc1nc2c(c(=O)n(C)c(=O)n2C)n1CCc1ccccc1 (stereo not given) | -1 (active)
83 | Cc1cc(C)nc(N(C#N)Cc2ccc(Br)cc2)n1 | -1 (active)
84 | CCn1c(SCC(N)=O)nc2c(c1=O)C1(CCCC1)Cc1ccccc1-2 | 0 (inactive)
85 | COc1ccc(-n2cc(-c3ccccc3)[nH]c2=S)cc1 | 0 (inactive)
86 | Cc1ccc(NCC(=O)Nc2cccc(S(=O)(=O)N(C)C)c2)c(Cl)c1 | 0 (inactive)
87 | CC(C)(C)S(=O)(=O)c1ccc(S(=O)(=O)C(C)(C)C)s1 | 0 (inactive)
88 | CCn1c(SCC(=O)NC(=O)NCc2ccco2)nc2sc(C)c(C)c2c1=O | 1 (active)
89 | COC(=O)c1c(NS(=O)(=O)c2cccs2)sc2c1CCCC2 | 1 (active)
90 | N#CC(C#N)=C1C=C2C=C(N3CCCCC3)CCC2CC1 (stereo not given) | 3 (inactive)
91 | CCN(CC)c1ccc2cc(-c3nnc(-c4ccccc4)o3)c(=O)oc2c1 | 3 (inactive)
92 | O=C(O)CN=C(NS(=O)(=O)c1ccccc1)c1ccccc1 | 0 (inactive)
93 | Cc1nn(CC(=O)Nc2ccc(Cl)c(S(=O)(=O)N(C)C)c2)c(C)c1[N+](=O)[O-] | 1 (active)
94 | O=C(NNc1nc2ccccc2nc1C(F)(F)F)c1ccccc1 | 1 (active)
95 | CCCN(CCC)CCCNC(=O)c1cc2c(=O)n(C)c3ccccc3c2n1C | -1 (active)
96 | Fc1cccc(/C=N/NC(=S)Nc2ccccc2Cl)c1 | 0.5 (inactive)
97 | Cc1ccccc1CNC(=O)Nc1cccs1 | 1 (active)
98 | Cc1cccc(NC(=S)NNC(=O)c2csc(C(C)C)c2)c1 | 1 (active)
99 | Cc1cc(C)c2nc(SCC(=O)NCCC3=CCCCC3)cc(C)c2c1 | 1 (active)
100 | Cc1ccccc1N=Nc1ccc(O)c2ncccc12 | 0 (inactive)
101 | Cc1ccc(-n2nnnc2-c2nc3ccccc3s2)cc1 | 0 (inactive)
102 | CCc1ccc2c(c1)C1(NN=C(c3cccc4ccccc34)S1)C(=O)N2 (stereo not given) | 0 (inactive)
103 | O=C(NC(=S)NCC1COc2ccccc2O1)c1ccccc1 (stereo not given) | 0 (inactive)
104 | CCCn1nc2cc(C(=O)NCCc3ccc(C)cc3)ccc2c1OCC | 0 (inactive)
105 | CSc1cccc(NC(=O)CN(c2ccc(C)cc2C)S(C)(=O)=O)c1 | 1 (active)
